Data as given in article PMC5836133, “The intracellular immune receptor Rx1 regulates the DNA-binding activity of a Golden2-like transcription factor”.
Over roughly 16,000 sequences, “e-score” has its median near -0.044; the highest 2% begin near 0.38. Shown is part of a subset that was picked to be rich in the highest values.

Biological target: T1, GST-NbGlk1(82-244) (Nicotiana benthamiana)
T1 chain: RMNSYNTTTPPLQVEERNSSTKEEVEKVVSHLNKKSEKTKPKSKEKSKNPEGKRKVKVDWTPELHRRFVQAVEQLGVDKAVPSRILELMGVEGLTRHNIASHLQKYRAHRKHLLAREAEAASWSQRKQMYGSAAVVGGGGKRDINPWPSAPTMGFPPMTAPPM
Experiment: protein-binding microarray; NbGlk1 is a Golden2-like transcription factor of Nicotiana benthamiana; high values mean tight binding
Details: protein: recombinant; tags: GST (pTH6838); dsDNA, one strand shown

Sequence | binding signal
AGTGTAAT | 0.362 ± 0.0129 E-score
ATCGCGCA | 0.358 ± 0.0372 E-score
AGATTTGA | 0.327 ± 0.0876 E-score
ATCCTAAT | 0.248 ± 0.0062 E-score
AATCACCG | 0.281 ± 0.0154 E-score
ATGGATTA | 0.326 ± 0.0123 E-score
AAAATATT | 0.3158 ± 0.000558 E-score
AAATCTAG | 0.452 ± 0.0158 E-score
AATATCTG | 0.423 ± 0.0344 E-score
ATCTGCTA | 0.331 ± 0.0558 E-score
ACTGCGAT | 0.208 ± 0.0497 E-score
CAATCAGA | 0.206 ± 0.101 E-score
ACAATCCA | 0.3331 ± 0.000895 E-score
ATCTCACA | 0.289 ± 0.0836 E-score
AAAATAAT | 0.205 ± 0.0493 E-score
ATATTCTA | 0.25 ± 0.0067 E-score
AGAATATG | 0.253 ± 0.0505 E-score
AGATTATG | 0.35 ± 0.0249 E-score
CACCGATA | 0.256 ± 0.0751 E-score
ATTTTTCA | 0.253 ± 0.137 E-score
AGATTCAG | 0.238 ± 0.0658 E-score
AGATACGA | 0.332 ± 0.0469 E-score
AAATACGG | 0.207 ± 0.0643 E-score
AGAATCCC | 0.433 ± 0.00879 E-score
CAAATCCA | 0.3792 ± 0.00132 E-score

Sequence | binding signal
ATATTATA | 0.279 ± 0.00302 E-score
AAGAAAAT | 0.34 ± 0.023 E-score
AGGAGGAT | 0.244 ± 0.0559 E-score
AATCGATG | 0.268 ± 0.0785 E-score
AACGATTC | 0.214 ± 0.0649 E-score
AGGGGATC | 0.316 ± 0.0502 E-score
AATCAGGT | 0.32 ± 0.0381 E-score
CAAATCGG | 0.252 ± 0.00458 E-score
ATCGTGTA | 0.262 ± 0.115 E-score
ATTACGGA | 0.366 ± 0.0276 E-score
AAATATAA | 0.208 ± 0.0739 E-score
AACAAATC | 0.302 ± 0.043 E-score
AAATTCTG | 0.235 ± 0.065 E-score
ATGTAATC | 0.462 ± 0.0104 E-score
AGATTGTA | 0.3324 ± 0.00276 E-score
ATTTCTTG | 0.258 ± 0.105 E-score
AGATATCG | 0.462 ± 0.00283 E-score
ACGTATAA | 0.241 ± 0.0276 E-score
ATATATGG | 0.224 ± 0.0844 E-score
ATCTTATC | 0.288 ± 0.0568 E-score
CAAGATCC | 0.33 ± 0.0132 E-score
AATATCTC | 0.391 ± 0.0345 E-score
ACAGATCC | 0.234 ± 0.05 E-score
ATCGCGAC | 0.287 ± 0.126 E-score
ATTACGCG | 0.332 ± 0.0406 E-score

Sequence | binding signal
AGAGAAAT | 0.241 ± 0.00888 E-score
AATATCAC | 0.34 ± 0.00742 E-score
AAGATCTC | 0.406 ± 0.00477 E-score
AGGATCGC | 0.357 ± 0.0151 E-score
ATATCGTC | 0.328 ± 0.0135 E-score
ACAGAAAT | 0.248 ± 0.0234 E-score
ATCCTATA | 0.326 ± 0.0829 E-score
ATCTATAG | 0.288 ± 0.0139 E-score
ATTCCCAG | 0.291 ± 0.0505 E-score
AAAGATTT | 0.427 ± 0.00822 E-score
AAGATATG | 0.352 ± 0.0302 E-score
ATTCCGCG | 0.256 ± 0.00946 E-score
ATATTTCA | 0.302 ± 0.00721 E-score
ATTATGGA | 0.277 ± 0.0309 E-score
ATCTTGCC | 0.261 ± 0.0186 E-score
CAAAATCC | 0.42 ± 0.00492 E-score
CAAGATTG | 0.308 ± 0.0144 E-score
ATCTTAAC | 0.317 ± 0.00626 E-score
AATCCAGA | 0.349 ± 0.0199 E-score
ATATAGAA | 0.254 ± 0.0436 E-score
AAGCATAT | 0.213 ± 0.0284 E-score
ATAGAATC | 0.397 ± 0.032 E-score
ATGGTAAT | 0.305 ± 0.00923 E-score
ATCTCTTA | 0.337 ± 0.015 E-score
ACAAATCT | 0.374 ± 0.0338 E-score

Sequence | binding signal
ACAATCCG | 0.334 ± 0.019 E-score
ACGGATCT | 0.265 ± 0.053 E-score
AATAATAT | 0.259 ± 0.0722 E-score
ATGATTTC | 0.387 ± 0.0129 E-score
AATAGATA | 0.245 ± 0.0719 E-score
ACTGAAAT | 0.278 ± 0.0182 E-score
ACATGTGA | 0.201 ± 0.017 E-score
ATAAATCA | 0.239 ± 0.0998 E-score
ATTAAATC | 0.217 ± 0.0673 E-score
AAAAATAA | 0.229 ± 0.0366 E-score
AATCTCTG | 0.3738 ± 0.00333 E-score
AATCTTCG | 0.404 ± 0.0151 E-score
ATCCAGCC | 0.215 ± 0.0455 E-score
ATCCAATC | 0.254 ± 0.066 E-score
AATCCAGC | 0.364 ± 0.00724 E-score
ATCTTTTA | 0.259 ± 0.0767 E-score
AATCCGCA | 0.395 ± 0.0273 E-score
AAATACGT | 0.267 ± 0.0537 E-score
ATATCCGC | 0.4112 ± 0.0033 E-score
ACTGTAAA | 0.2014 ± 0.00123 E-score
ATGATTTG | 0.257 ± 0.0544 E-score
AATTTCGG | 0.245 ± 0.0953 E-score
AAGATCCA | 0.24 ± 0.0941 E-score
ATCCTTGA | 0.218 ± 0.0175 E-score
ATCTGAGC | 0.219 ± 0.0796 E-score

Sequence | binding signal
AATCTTAG | 0.393 ± 0.0231 E-score
AGATATTA | 0.379 ± 0.00115 E-score
ATCCCTTA | 0.215 ± 0.0752 E-score
AAATCTAT | 0.419 ± 0.0237 E-score
AATCAGGA | 0.394 ± 0.0134 E-score
AATACGAA | 0.205 ± 0.0658 E-score
AGCGAAAT | 0.343 ± 0.064 E-score
ATTCGGGA | 0.286 ± 0.0532 E-score
AATCTGCG | 0.444 ± 0.00526 E-score
AGCTAGAT | 0.216 ± 0.00676 E-score
AGATTGCA | 0.4641 ± 0.00231 E-score
AGAGATCT | 0.411 ± 0.0152 E-score
ACCGGAAT | 0.243 ± 0.0509 E-score
AGATCTTG | 0.373 ± 0.0461 E-score
ATCTCTGG | 0.205 ± 0.0181 E-score
AGATATAT | 0.316 ± 0.0185 E-score
AAGATCTG | 0.362 ± 0.0161 E-score
AGGATCTA | 0.314 ± 0.04 E-score
ATTCCCTA | 0.3669 ± 0.00312 E-score
ATCTTTCC | 0.218 ± 0.0881 E-score
AAGATTAC | 0.454 ± 0.0269 E-score
ATCGAGAT | 0.327 ± 0.0101 E-score
AGGTAATC | 0.416 ± 0.00105 E-score
ATTCCCTC | 0.372 ± 0.0111 E-score
ATCCGGGG | 0.279 ± 0.0126 E-score

Sequence | binding signal
CACATATC | 0.207 ± 0.0307 E-score
ACAATCAA | 0.223 ± 0.00556 E-score
CAATCCGA | 0.35 ± 0.00607 E-score
ATCAGCGA | 0.229 ± 0.0488 E-score
AGATCGTC | 0.3356 ± 0.00264 E-score
CACGAATC | 0.332 ± 0.0173 E-score
ATCCCGTA | 0.31 ± 0.0475 E-score
ACGCAATA | 0.2818 ± 0.000398 E-score
ACATATCT | 0.344 ± 0.0128 E-score
AGTATCTC | 0.235 ± 0.067 E-score
ATTTATAA | 0.229 ± 0.0487 E-score
AAGATTCG | 0.41 ± 0.0145 E-score
ACTAAATC | 0.213 ± 0.00269 E-score
ATTTTCTC | 0.316 ± 0.054 E-score
AGAATTTA | 0.222 ± 0.00311 E-score
CACGATCG | 0.23 ± 0.0866 E-score
ACAGATTA | 0.362 ± 0.0124 E-score
AAATCCTG | 0.4223 ± 0.00332 E-score
AATCAGCG | 0.312 ± 0.0496 E-score
ATACAATC | 0.274 ± 0.01 E-score
ATATAAGA | 0.21 ± 0.0738 E-score
AGCAAAAT | 0.241 ± 0.0294 E-score
AGATCTAC | 0.347 ± 0.0432 E-score
ACATATCA | 0.216 ± 0.0561 E-score
ATTCCCAA | 0.344 ± 0.0159 E-score

Sequence | binding signal
AATCCGGC | 0.3885 ± 0.00169 E-score
ATACTCCA | 0.208 ± 0.0394 E-score
AAGATTCT | 0.4522 ± 0.000701 E-score
ATCCCGGA | 0.308 ± 0.0187 E-score
ATTTCATG | 0.332 ± 0.0188 E-score
ATCGTGCG | 0.234 ± 0.00703 E-score
ATATCGGG | 0.343 ± 0.0169 E-score
ATAGCGTA | 0.266 ± 0.0123 E-score
ATTAGATA | 0.304 ± 0.0251 E-score
AATCCCAA | 0.367 ± 0.00919 E-score
ATATCATA | 0.307 ± 0.0181 E-score
ACCGGATC | 0.21 ± 0.0564 E-score
AAAGATCT | 0.38 ± 0.023 E-score
ATACGCAT | 0.204 ± 0.0532 E-score
ATCTCCGC | 0.293 ± 0.0913 E-score
ATTATTTC | 0.219 ± 0.0605 E-score
ACGTGATC | 0.232 ± 0.0142 E-score
ATATTGAA | 0.203 ± 0.00588 E-score
ATCGCACA | 0.256 ± 0.0485 E-score
CAATCCAG | 0.291 ± 0.00762 E-score
AAAATCTC | 0.4529 ± 0.00114 E-score
AGGGAAAT | 0.334 ± 0.0487 E-score
